Data reported in PubChem BioAssay AID1063 (University of Pittsburgh Molecular Library Screening Center, 2008).
Screen size: about 200,000 compounds; about 18,000 (9%) were called active. Only a selection was taken, and actives are over-represented in it overall. Unmarked numbers belong to inactive results. Rule as the data show it: active = inhibition above about 50%; inactive = the rest.

Test: Leishmania major promastigote growth inhibition, primary screen (AID 1063);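 also: promastigotes grown with compound for 44 hours at 28 °C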
Settings: Leishmania major promastigotes, resazurin fluorescence viability; at 10 µM; stronger effect = higher value

Structure (SMILES) | inhibition
CC(C)(O)C#Cc1ncc(C(F)(F)F)cc1Cl | -3.82%
O=c1oc(/C=C/c2ccccc2)nc2ccccc12 | 1.06%
CCCN(CC(=O)Nc1ccc(OC)c(OC)c1)CC(=O)Nc1ccc(F)c(F)c1F | -4.92%
CC1CCN(CCC(=O)Nc2ccccc2)CC1 | 18.3%
C=CCn1cc(C(=O)NCc2ccc(Cl)cc2)c(=O)c2cc(S(=O)(=O)N(CC)CC)ccc21 | 13.9%
CCOc1ccccc1NC(=O)Nc1cc(OC)ccc1OC | -3.92%
Cn1c(CCC(=O)Nc2ccccc2F)nnc1SCC(=O)Nc1ccccc1Cl | 2.13%
CC1Cc2ccccc2N1C(=O)CSc1nnc(-c2ccc(S(=O)(=O)N3CCCC3)cc2)n1C (stereo unspecified) | 97.9% (active)
CCN(CC)S(=O)(=O)c1ccc(OC(C)C)c(N)c1 | -4.13%
CCN1CCN(C(=O)CN(C)S(=O)(=O)c2ccc3ccccc3c2)CC1 | 0.63%
COc1cc(/C=N/NC(=O)c2ccccc2)ccc1OS(=O)(=O)c1ccccc1 | 1.2%
S=c1[nH]nc(NCCc2ccccc2)s1 | -6.01%
CCc1ccc(Nc2nnc(SCC(=O)c3ccc4c(c3)NC(=O)CO4)s2)cc1 | -5.5%
COCCNC(=O)C(OC(=O)c1cccs1)c1ccc(F)cc1 (stereo unspecified) | -3.33%
COc1ccc(OC)c(Cc2nnc(CCC(=O)NC3CCCC3)o2)c1 | -0.8%
CCC(=O)N1c2ccccc2NC2=C(C(=O)CCC2)C1c1ccco1 (stereo unspecified) | 3.39%
Nc1nc(SCC(=O)N2CCN(S(=O)(=O)c3ccc(Cl)cc3)CC2)n[nH]1 | -1.03%
CCNC(=O)COC(=O)/C=C/c1c(C)nn(Cc2cccc(OC)c2)c1Cl | -3.81%
NC(=O)C1CCN(Cc2nc3c(Br)cc(Br)cc3c(=O)[nH]2)CC1 | -13%
CCN(c1ccccc1)S(=O)(=O)c1cccc(C(=O)O)c1 | -3.46%
CCCCn1c(=S)[nH]c2cc(S(=O)(=O)N3CCCCC3)ccc21 | 96.4% (active)
Cc1ccc(NC(=S)N(Cc2ccco2)C(C)c2cccs2)cc1 (stereo unspecified) | 51.8% (active)
CC(C)C(c1nnnn1C1CCCC1)N1CCN(c2ccccc2F)CC1 (stereo unspecified) | 33%
O=C(CC1Nc2ccccc2NC1=O)Nc1ccccc1NC(=O)CC1Nc2ccccc2NC1=O (stereo unspecified) | -4.12%

Structure (SMILES) | inhibition
COc1ncnc2sc3c(c12)CCCC3 | -1.31%
CC1(C)C(c2cccs2)=[N+]([O-])C2(CCCCC2=O)N1O (stereo unspecified) | -6.22%
COCCCNC(=S)NC(=O)c1ccc([N+](=O)[O-])cc1 | -8.2%
Cc1cccc(-n2cnc(C(=O)Nc3cccnc3)c2)n1 | 10.3%
CC(=O)c1cnc(SCC(=O)O)nc1C | -12.2%
COc1ccc(-c2csc(NC(=O)COC(=O)c3ccc(Br)o3)n2)cc1 | 95.2% (active)
Cc1ccccc1CN1CCN(CC(=O)NCc2ccccn2)C1=O | -4.22%
CC[n+]1c(C)n(-c2ccccc2)c2ccc(NC(C)=O)cc21 | 98.2% (active)
COc1cccc(NC(=O)Nc2nnc(N3CCCCC3C)s2)c1 (stereo unspecified) | 3.59%
CCn1c(=S)[nH]c2sc3c(c2c1=O)CCCCC3 | -4.76%
CCNc1ccc(C(=O)OCC(=O)N2c3ccccc3NC(=O)C2(C)C)cc1[N+](=O)[O-] | 54.4% (active)
O=C(CC1SC(=Nc2ccccc2F)N(CCN2CCOCC2)C1=O)Nc1ccc(F)cc1F (stereo unspecified) | 50.8% (active)
COc1ccc(CN2CCCC(CNC(=O)c3ccc(F)cc3)C2)cc1OC (stereo unspecified) | 14.8%
COc1ccc(S(=O)(=O)N2CCOCC2)cc1C(=O)Nc1nc2ccccc2s1 | -3.71%
COc1cccc(NC(=O)NCc2ccc(F)cc2)c1 | 2.02%
O=C1N/C(=C/c2cccs2)C(=O)N1Cc1ccc(F)cc1 | -5.2%
COc1ccccc1NC(=O)c1ccc(C)s1 | 13.5%
Cc1nnc(-c2ccc(Oc3ccc(C)c(C)c3)c([N+](=O)[O-])c2)o1 | 64.6% (active)
C=CCNc1nnc(C)c2ccccc12 | 8%
O=C(O)COc1ccc(/C=N/O)cc1Br | -4.34%
CC(CC(=O)O)CC(=O)NNC(=O)c1cccc(Br)c1 (stereo unspecified) | -4.63%
COC(=O)CCC(=O)N1CCCC(CO)(Cc2ccccc2)C1 (stereo unspecified) | -4.47%
Cc1cc(C)c2c(NC(=O)C3CC3)nn(C)c2n1 | -2.35%
Fc1ccccc1C(c1nnnn1Cc1ccc2c(c1)OCO2)N1CCN(Cc2ccccc2)CC1 (stereo unspecified) | 26.7%

Structure (SMILES) | inhibition
COc1cc(S(=O)(=O)N(Cc2cccs2)C2CC2)ccc1-n1cnnn1 | 99.8% (active)
CCC(=O)/C=C1\Sc2ccccc2N1CC | 3.43%
N#C/C(=C\c1ccc(-c2cccc([N+](=O)[O-])c2)o1)C(=O)NCCN1CCOCC1 | 17.4%
Cc1cccc(S(=O)(=O)CC(=O)Nc2nc(-c3ccccc3)cs2)c1 | 98.6% (active)
CCOC(=O)c1cc(-c2ccc(F)cc2)n(CC(=O)NCc2ccccn2)c1C | 3.59%
O=C(O)c1cccc(S(=O)(=O)Nc2ccc(O)cc2Sc2nc3ccccc3s2)c1 | 3.69%
O=C(O)Cc1sc(-c2ccc(C(=O)O)cc2)nc1-c1ccccc1 | -1.45%
Cc1ccc(OCC(=O)NNC(=S)NCc2ccccc2)cc1 | -2.06%
CCN(CC)c1ccc2c(Nc3ccccc3)c(C=O)c(=O)oc2c1 | -4.13%
CC(NC(=O)C(=O)N/N=C/c1ccc(Cl)cc1)c1ccccc1 (stereo unspecified) | 5.89%
CCOc1cc(CNCCN(C)C)c(Cl)cc1OCC(=O)NCCc1ccccc1 | 99% (active)
COc1ccc(OC)c(NC(=S)N2CCc3ccccc3C2)c1 | 5.86%
CCOc1ccc(C(=O)NC2CCN(CC(=O)NCc3cccs3)CC2)cc1 | -4.61%
CC(C)NC(=O)C(=O)NCCN1CCN(S(=O)(=O)c2ccc(Cl)cc2)CC1 | -8.08%
O=C(NCCSCc1ccccc1)c1ccc(Cl)c(S(=O)(=O)N2CCOCC2)c1 | 5.02%
CCCCCCCCc1c(O)nc(-n2[nH]c(C)c(CCO)c2=O)[nH]c1=O | -4.27%
COc1ccc(C2CC(c3ccc(C)cc3)Nc3nc(N)nn32)cc1 (stereo unspecified) | 3.08%
Cc1ccc(CN(Cc2cccnc2)C(=S)Nc2cc(Cl)ccc2C)cc1 | 93.8% (active)
c1ccc2c(c1)OCC(c1nn3cnnc3s1)O2 (stereo unspecified) | -7.7%
CCO[C@H]1OC(C(=O)Nc2ccccc2)=C[C@@H](C2CC2)[C@@H]1CCCO | 1.1%
CCN(CC)S(=O)(=O)c1ccc(N(C)CCc2ccc(OC)c(OC)c2)nc1 | 20.7%
Cc1ccc(S(=O)(=O)NCCSc2ccccc2)cc1[N+](=O)[O-] | -8.64%
CCOc1ccc2nc(Nc3nc4ccc(NC(C)=O)cc4s3)sc2c1 | 72.1% (active)
O=C1Nc2ccc([N+](=O)[O-])cc2C1=Nc1cccc(CO)c1 | 51% (active)

Structure (SMILES) | inhibition
C=CCn1c2ccccc2c2nnc(SC(CC)C(=O)Nc3nc(C)c(C(=O)OCC)s3)nc21 (stereo unspecified) | 62.5% (active)
CCOc1cnc(-c2c(-c3ccccc3Cl)noc2C)o1 | -0.43%
Cc1nc(-c2ccc(Cl)cc2)sc1C(=O)CBr | -12.4%
CC(=O)Nc1ccc(S(=O)(=O)Nc2nc(-c3ccc(C(C)(C)C)cc3)cs2)cc1 | 6.97%
Cc1ccc([N+](=O)[O-])c(OCCCNCC(C)O)c1 (stereo unspecified) | -0.76%
CC1(C)CC(=O)C=C(N2CCOCC2)C1 | -0.57%
Cc1ccc(OCCCn2c(=O)oc3ccccc32)cc1 | -3.5%
Nc1nonc1-n1nnc(C(=O)N/N=C/c2cc(Br)ccc2O)c1CSC1=NCCS1 | 50.8% (active)
CSc1nc2ccc(S(=O)(=O)N3CCc4ccccc43)cc2s1 | 0.05%
Cc1ccc(N(C(=O)Cc2cccs2)C(C(=O)NCC2CCCO2)c2ccncc2)cc1 (stereo unspecified) | 3.99%
CC(=O)c1ccc(OCCN2CCOCC2)cc1 | -0.55%
O=C(ON=C1CCN(S(=O)(=O)c2ccccc2)CC1)c1ccc(Cl)cc1 | -6.64%
Cc1c(C2=CCN(S(=O)(=O)c3ccc(Cl)cc3)CC2)c2ccccc2n1C | 54.9% (active)
O=C(C1CCCN1S(=O)(=O)c1ccc(Br)cc1)N1CCOCC1 (stereo unspecified) | 1.18%
COC(=O)CSc1ncnc2c1cnn2-c1ccc(C)cc1C | 2.35%
COc1cc(-c2nnn(CC(=O)NCc3ccccc3)n2)cc(OC)c1OC | 16.3%
Cc1nnc(SCc2cccc(Cl)c2)n(N)c1=O | 9.66%
Cc1cc(/C=N/NC(=O)c2cccnc2)c(C)n1CC(C)C | -1.49%
CCCOC1CCCN(Cc2cn(C)nc2-c2ccccc2F)C1 (stereo unspecified) | -5.85%
COc1ccccc1NC(=O)/C=C/C(=O)O | -7.02%
Cc1nc(N2CCOCC2)c2c(C)c(C(=O)Nc3ccc(C(F)(F)F)cc3)sc2n1 | 58.7% (active)
Clc1ccc(-c2ncc3ccccn23)c(Cl)c1 | 4.32%
CCc1cc(CNC(=O)CC2C(=O)NCCN2CC2CCCCC2)on1 (stereo unspecified) | -6.55%
CS/C(=C\[N+](=O)[O-])Nc1ccc(C)cc1 | -1.56%
